{"source": "ChEMBL document CHEMBL3988442", "about": "“University of Dundee, Small-Polar-MMV Screening Library” (2021)", "note": "About 900 (1.7%) of roughly 53,000 compounds showed an effect of 50% or more. The entries come from a sample that favours strong results as a whole.", "data": [{"test_system": "Mycobacterium tuberculosis", "experiment": "Cornell - Phenotypic assay to identify agents that inhibit growth of Mycobacterium tuberculosis", "assay_type": "functional", "parameters": "scale not given: direction of the effect not stated beside the values", "conditions": "10 mM as filed; unlikely as a test dose", "units": {"Percent Effect": "%"}, "values": [{"smiles": "Cc1cccc(S(=O)(=O)N2C[C@@H]3C[C@@H](c4nnc(C)[nH]4)O[C@@H]3C2)c1", "Percent Effect": -10.6}, {"smiles": "CCN(C)S(=O)(=O)N(CC)Cc1ccc2c(c1)OCO2", "Percent Effect": 26.78}, {"smiles": "O=C(Nc1ccccc1)c1ccc(NCc2ccccc2CO)nn1", "Percent Effect": 16.95}, {"smiles": "COCC(=O)N1CCCC(c2cc(C(F)F)n3ncnc3n2)C1.Cl", "note": "(stereo not given)", "Percent Effect": -7.323}, {"smiles": "CCc1c(O)nc(SC(C)CC)n(-c2ccccc2)c1=O", "note": "(stereo not given)", "Percent Effect": 96.76}, {"smiles": "Cc1cc(N2CCSCC2)ccc1NC(=O)N(CCO)C1CC1", "Percent Effect": 109.4}, {"smiles": "Cc1cc(-c2cc(N)c(=O)n(CC(=O)NCC3CCCCC3)n2)c(C)o1", "Percent Effect": -31.85}, {"smiles": "CCn1ncnc1C1CC(=O)NCc2nc(N3CCOCC3)sc21", "note": "(stereo not given)", "Percent Effect": 3.2}, {"smiles": "COC(=O)CCc1c(C)nn(-c2nc(C)cc(=O)[nH]2)c1C", "Percent Effect": 23.13}, {"smiles": "CC(C)NC(=O)Cn1ccc2c(Cl)cccc21", "Percent Effect": 18.88}, {"smiles": "CCc1nccn1C1CCCN(C(=O)c2cccc3c2OCO3)C1", "note": "(stereo not given)", "Percent Effect": -43.9}, {"smiles": "O=C(Nc1ccccc1)c1ccc(NCc2ccncc2)nn1", "Percent Effect": 71.71}, {"smiles": "COC(=O)CC(c1ccc(OC)c(OC)c1OC)c1c(O)n[nH]c1C", "note": "(stereo not given)", "Percent Effect": 39.76}, {"smiles": "O=C(N1CCOCC1)n1cnc2ccccc21", "Percent Effect": 14.08}, {"smiles": "O=c1[nH]c2nc(N3CCSCC3)ncc2c(=O)n1-c1cccc(F)c1", "Percent Effect": 12.37}, {"smiles": "CN1CCCCCC1C(=O)NCCCn1ncc2ccccc21", "note": "(stereo not given)", "Percent Effect": 28.62}, {"smiles": "COc1ccccc1OCC(=O)NS(=O)(=O)c1ccccc1Br", "Percent Effect": 29.83}, {"smiles": "Cc1noc(C(C)N2CCc3[nH]c4ccc(Cl)cc4c3C2)n1", "note": "(stereo not given)", "Percent Effect": 63.72}, {"smiles": "Cc1ccc(S(=O)(=O)NCC(O)c2ccoc2)s1", "note": "(stereo not given)", "Percent Effect": 10.79}, {"smiles": "CN(Cc1nnc(C2CC2)n1C)C1CCN(Cc2ccncc2)C1", "note": "(stereo not given)", "Percent Effect": -21.05}, {"smiles": "CCC(O)c1nc2c([nH]1)CC(C)(C)CNC2=O", "note": "(stereo not given)", "Percent Effect": -22.87}, {"smiles": "CCCNC(=O)NC(=O)CNC(C)(C)c1ccc2c(c1)OCCO2", "Percent Effect": 101.9}, {"smiles": "CC(C)c1nn(C)c(N(C)C)c1CNCc1ccnn1C", "Percent Effect": 65.83}, {"smiles": "Cc1cc(C)n(CC2CN(CC(=O)NC(C3CC3)C3CC3)CCO2)n1", "note": "(stereo not given)", "Percent Effect": -31.15}, {"smiles": "CC(Cn1cccn1)NCc1csc(-c2ccsc2)n1", "note": "(stereo not given)", "Percent Effect": 13.88}, {"smiles": "CC(=O)Nc1nc(C(=O)NC(C)c2ccc(C#N)cc2)cs1", "note": "(stereo not given)", "Percent Effect": 12.08}, {"smiles": "CC(Cn1cncn1)NCc1csc2c1CCCC2", "note": "(stereo not given)", "Percent Effect": 6.492}, {"smiles": "Cc1ccc(NCC2(O)CCNCC2)cc1C", "Percent Effect": -25.1}, {"smiles": "COc1ccc(CNC(Cc2ccsc2)c2ccc(C)cn2)c(OC)c1", "note": "(stereo not given)", "Percent Effect": 18.63}, {"smiles": "N#Cc1ncn(Cc2c(F)cccc2Cl)n1", "Percent Effect": 3.788}, {"smiles": "CNc1cc(CCNC(=O)CC(C)C)nc(-c2ccccn2)n1", "Percent Effect": 53.37}, {"smiles": "CCc1nc(C(=O)N2CCN(C)CC2)nn1-c1ccccc1Cl", "Percent Effect": -21.83}, {"smiles": "CCn1ncc(CN(C)C(=O)c2cc(C(F)(F)F)n(C)n2)c1C", "Percent Effect": 9.297}, {"smiles": "CNC(=O)c1cc(NC(=O)Nc2cnn(CC(C)C)c2)ccc1F", "Percent Effect": 69.74}, {"smiles": "CC(N)Cc1ccccc1Sc1ccc(O)cc1.CC(N)Cc1ccccc1Sc1ccc(O)cc1.O=C(O)C(=O)O", "note": "(stereo not given)", "Percent Effect": 102.6}, {"smiles": "CN1CCCC(c2cccc(-c3ccccc3F)n2)C1", "note": "(stereo not given)", "Percent Effect": 55.32}, {"smiles": "NC(=O)N1CCCN(Cc2cc(F)cc(Br)c2)CC1", "Percent Effect": 17.84}, {"smiles": "Cc1cnn(C2CN(Cc3nc4cc(Cl)ccc4n3C)C2)c1", "Percent Effect": 63.15}, {"smiles": "COCc1nn(Cc2ccc(Cl)s2)c(=O)o1", "Percent Effect": -31.25}, {"smiles": "CCNC(=O)C1(CC2CC(c3ccccc3OC)=NO2)CCOCC1", "note": "(stereo not given)", "Percent Effect": -45.09}, {"smiles": "Cc1cccc(-c2ccc(C(=O)N3CCN(C(C)C)CC3)c(=O)[nH]2)c1", "Percent Effect": 26.41}, {"smiles": "CC(C)CCN1N=C(C(=O)N2CCCCCC2)S(=O)(=O)c2ccccc21", "Percent Effect": 8.314}, {"smiles": "COc1ccc(OCc2cc(C(=O)N3CCC(O)CC3)n[nH]2)c(Cl)c1", "Percent Effect": 6.579}, {"smiles": "COc1cncc(-n2nc(C)c(CC(C)=O)c2C)c1", "Percent Effect": 14.09}, {"smiles": "COc1cccc(/C=C/CCN2CCC(C(=O)N3CCCC3)CC2)c1", "Percent Effect": 9.134}, {"smiles": "O=C(NCC[S+]([O-])c1ccccc1)c1ccc2[nH]c(=O)[nH]c2c1", "note": "(stereo not given)", "Percent Effect": 15.24}, {"smiles": "COCc1cccc(CNc2cnn(C(C)(C)C)c(=O)c2Cl)c1", "Percent Effect": 17.4}, {"smiles": "CCOc1cccc2c1OCC(C(=O)NC(C)Cn1cccn1)=C2", "note": "(stereo not given)", "Percent Effect": 7.345}, {"smiles": "Cc1nc(NCc2cccc(F)c2)cc(C2CCNCC2)n1.Cl", "Percent Effect": -9.727}, {"smiles": "Cc1nc(Nc2nncs2)cc(C2CCCN2C)n1", "note": "(stereo not given)", "Percent Effect": -51.01}, {"smiles": "O=C(O)C(F)(F)F.c1coc(CN2CCc3nnc(COc4cncnc4)n3CC2)c1", "Percent Effect": 21.79}, {"smiles": "CC(C)N1CCC2(CCN(C(=O)c3cccnc3)CC2)C1.O=C(O)C(F)(F)F.O=C(O)C(F)(F)F", "Percent Effect": -3.69}, {"smiles": "CC(c1nc(C(C)(C)C)no1)N1CCN(CC(=O)N2CCOCC2)CC1", "note": "(stereo not given)", "Percent Effect": 7.513}, {"smiles": "CC(C)(C)NC(=O)N1CCCn2nc(C(=O)Nc3ccccc3)cc2C1", "Percent Effect": 16.42}, {"smiles": "CC(Nc1ccc(Br)cc1)c1nc(C2CC2)no1", "note": "(stereo not given)", "Percent Effect": 54.33}, {"smiles": "COc1c(C)cnc(CN(C)C(=O)Nc2ccc3c(c2)CCO3)c1C", "Percent Effect": 65.58}, {"smiles": "COCCN(C)C[C@H]1C[C@H](CO)CN(C(=O)c2ccn(C)c(=O)c2)C1", "Percent Effect": 18.02}, {"smiles": "CCCNC(=O)C(C)N1CCC(C(=O)Nc2cnn(CC)c2)CC1", "note": "(stereo not given)", "Percent Effect": -1.052}, {"smiles": "CCCN1CCN(Cc2cc(Cl)cc(Cl)c2)[C@H]2CS(=O)(=O)C[C@H]21", "Percent Effect": -17.23}, {"smiles": "CC(C)CN1C(=O)CC(N2CCN(c3ccc(F)cc3)CC2)C1=O", "note": "(stereo not given)", "Percent Effect": 12.43}]}]}
